According to PubChem BioAssay (NCI):
Compounds without any hit were thinned out: in the full panel of roughly 79,000, 15% have a hit. The source made the active and inactive calls. Rule as the data show it: active = growth inhibition above about 70%; inactive = the rest.

Assay: NCI Yeast Anticancer Drug Screen. Data for the rad50 strain (AID 155);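 also: 0% = growth of vehicle-only cultures of the same strain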
Details: S. cerevisiae rad50 strain growth inhibition; at 5.0 µM (retest, dose inferred, filed as 0.5); stronger effect = higher value
Procedure, shortened: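 Genetically altered yeast (DNA repair pathway); compound treatment; growth inhibition vs vehicle ctrl.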
In the case of `Cc1cc2c(Br)cc(Br)c(O)c2nc1C(=O)c1ccccc1`, the growth inhibition is reported as 23% (inactive). With `N=C1c2ccccc2-c2ccccc21` the growth inhibition was 49% (inactive). In the case of `COc1ccc(-c2cn(-c3ccccc3)c3ncnc(N)c23)cc1`, the growth inhibition is reported as 5% (inactive). For `Nc1ccc(N=Nc2ccccc2)c2ccccc12`, the growth inhibition was 9% (inactive). In the case of `CS(=O)(=O)C(=Cc1ccccc1Cl)S(C)(=O)=O`, the growth inhibition is reported as 30% (inactive). For `O=C1c2ccccc2C(=O)c2sc(Nc3cc(Cl)ccc3Cl)nc21`, the growth inhibition was 58% (inactive). In the case of `COC1=CC(=O)c2c(O)c3c(c(O)c2C1=O)C=C(C)OC3O` (stereo not drawn), the growth inhibition is reported as -3% (inactive). In the case of `NC(=S)N/N=C1\NC(=O)/C(=C/c2ccc3c(c2)OCO3)S1`, the growth inhibition is reported as 16% (inactive). With `CCN(CC)P(=S)(c1ccccc1CCP(=S)(c1ccccc1)c1ccccc1)N(CC)CC` the growth inhibition was -6% (inactive). In the case of `CCC(=O)Oc1c(Cl)cc(Cl)c(Cl)c1Cl`, the growth inhibition is reported as 4% (inactive). For `CCOC(=O)C(C)(C)C`, the growth inhibition was 0% (inactive). In the case of `COC1=CC(=O)c2ncccc2C1=O`, the growth inhibition is reported as 13% (inactive). In the case of `O=C1CCSC(=S)N1c1ccccc1C(F)(F)F`, the growth inhibition is reported as 7% (inactive). With `O=C1c2cccc(NCCNCCO)c2C(=O)c2cccc(NCCNCCO)c21` the growth inhibition was 18% (inactive). For `CCOc1cc2c(cc1O)CC[C@@H]1[C@@H]2CC[C@]2(C)[C@@H](O)CC[C@@H]12`, the growth inhibition was 33% (inactive). With `S=C(N/N=C/c1ccccn1)N1CC2CCC(CC2)C1` the growth inhibition was 99% (active). In the case of `COc1ccc(Nc2nc3ccccc3s2)cc1`, the growth inhibition is reported as 1% (inactive). With `O=C(OCC1OC(OCC(OC(=O)c2ccccc2)C(OC(=O)c2ccccc2)C(OC(=O)c2ccccc2)c2cnn(-c3ccccc3)n2)C(OC(=O)c2ccccc2)C(OC(=O)c2ccccc2)C1OC(=O)c1ccccc1)c1ccccc1` (stereo not drawn) the growth inhibition was -6% (inactive). In the case of `O=C(CBr)Nc1ccc(Cc2ccc(NC(=O)CBr)cc2)cc1`, the growth inhibition is reported as 11% (inactive). In the case of `CCOC(=O)Sc1nc2ccccc2[nH]1`, the growth inhibition is reported as 4% (inactive). For `C=C1OC(=O)C(=O)N1CC(=O)O`, the growth inhibition was -156% (inactive). In the case of `Nc1ncnc2c1ncn2C1OCC(O)C1O` (stereo not drawn), the growth inhibition is reported as 24% (inactive). With `CCOC(=O)C(Cc1cc(I)c(Oc2ccc(OC)cc2)c(I)c1)NC(C)=O` (stereo not drawn) the growth inhibition was 36% (inactive). In the case of `BrCc1ccc([Si](c2ccccc2)(c2ccccc2)c2ccc(CBr)cc2)cc1`, the growth inhibition is reported as -3% (inactive). For `O=C1OC(C2OC(=O)C(=O)C2C(=O)c2ccc(Cl)cc2)C(C(=O)c2ccc(Cl)cc2)C1=O` (stereo not drawn), the growth inhibition was -3% (inactive). In the case of `Cc1ccc2c(c1)NC(=O)C(N=[N+]=[N-])(c1ccccc1)C2=O` (stereo not drawn), the growth inhibition is reported as -25% (inactive). With `NC(=O)C1CCCN1C(=O)C1CCCN(Cc2cc(CN3CCCC(C(=O)N4CCCC4C(N)=O)C3)cc(CN3CCCC(C(=O)N4CCCC4C(N)=O)C3)c2)C1` (stereo not drawn) the growth inhibition was 2% (inactive). With `CCCCN(CCCC)CC(O)Cc1cc2ccccc2c2ccccc12` (stereo not drawn) the growth inhibition was 0% (inactive). With `CN(/N=C\c1cccc([N+](=O)[O-])c1)C(c1cccc([N+](=O)[O-])c1)N(C)/N=C/c1cccc([N+](=O)[O-])c1` (stereo not drawn) the growth inhibition was -1% (inactive). In the case of `O=C(CCl)NC(=O)N(/N=C/c1ccco1)c1ccccc1`, the growth inhibition is reported as -1% (inactive). In the case of `CC1CCN(CCCOC(=O)c2ccccc2)CC1`, the growth inhibition is reported as 25% (inactive). In the case of `COC(=O)C1=C(C(=O)OC)C2C(C)=CC(C)=CN2C(C(=O)OC)=C1C(=O)OC` (stereo not drawn), the growth inhibition is reported as -1% (inactive). In the case of `CO/N=C/c1ccc([N+](=O)[O-])s1`, the growth inhibition is reported as -147% (inactive). In the case of `N/C(=N\N=C/c1ccc(O)c(O)c1O)NO`, the growth inhibition is reported as -2% (inactive). In the case of `CC1=C[P+](c2ccccc2)(c2ccccc2)C=C(c2ccccc2)O1`, the growth inhibition is reported as 51% (inactive). In the case of `CC(C)SC(=S)Nc1ccc(Cl)c([N+](=O)[O-])c1`, the growth inhibition is reported as 25% (inactive). With `Nc1ccc2oc(=O)c3ccccc3c2c1` the growth inhibition was 18% (inactive). With `CCCCCSc1nc2ncnc(N)c2[nH]1` the growth inhibition was 1% (inactive). In the case of `CC(C)Cn1cnc2c(SCc3cccc(F)c3)nc(N)nc21`, the growth inhibition is reported as 0% (inactive).

Same assay, conditions: S. cerevisiae rad50 strain growth inhibition; at 50.0 µM (retest, dose inferred, filed as 5.0); stronger effect = higher value
In the case of `Cc1cc2c(Br)cc(Br)c(O)c2nc1C(=O)c1ccccc1`, the growth inhibition is reported as 39% (inactive). With `N=C1c2ccccc2-c2ccccc21` the growth inhibition was 49% (inactive). With `COc1ccc(-c2cn(-c3ccccc3)c3ncnc(N)c23)cc1` the growth inhibition was 18% (inactive). With `Nc1ccc(N=Nc2ccccc2)c2ccccc12` the growth inhibition was 96% (active). For `CS(=O)(=O)C(=Cc1ccccc1Cl)S(C)(=O)=O`, the growth inhibition was 57% (inactive). For `O=C1c2ccccc2C(=O)c2sc(Nc3cc(Cl)ccc3Cl)nc21`, the growth inhibition was 98% (active). For `COC1=CC(=O)c2c(O)c3c(c(O)c2C1=O)C=C(C)OC3O` (stereo not drawn), the growth inhibition was 34% (inactive). In the case of `NC(=S)N/N=C1\NC(=O)/C(=C/c2ccc3c(c2)OCO3)S1`, the growth inhibition is reported as 12% (inactive). With `CCN(CC)P(=S)(c1ccccc1CCP(=S)(c1ccccc1)c1ccccc1)N(CC)CC` the growth inhibition was 34% (inactive). With `CCC(=O)Oc1c(Cl)cc(Cl)c(Cl)c1Cl` the growth inhibition was 56% (inactive). With `CCOC(=O)C(C)(C)C` the growth inhibition was 29% (inactive). In the case of `COC1=CC(=O)c2ncccc2C1=O`, the growth inhibition is reported as 92% (active). In the case of `O=C1CCSC(=S)N1c1ccccc1C(F)(F)F`, the growth inhibition is reported as 99% (active). In the case of `O=C1c2cccc(NCCNCCO)c2C(=O)c2cccc(NCCNCCO)c21`, the growth inhibition is reported as 58% (inactive). In the case of `CCOc1cc2c(cc1O)CC[C@@H]1[C@@H]2CC[C@]2(C)[C@@H](O)CC[C@@H]12`, the growth inhibition is reported as 39% (inactive). With `S=C(N/N=C/c1ccccn1)N1CC2CCC(CC2)C1` the growth inhibition was 100% (active). With `COc1ccc(Nc2nc3ccccc3s2)cc1` the growth inhibition was 15% (inactive). With `O=C(OCC1OC(OCC(OC(=O)c2ccccc2)C(OC(=O)c2ccccc2)C(OC(=O)c2ccccc2)c2cnn(-c3ccccc3)n2)C(OC(=O)c2ccccc2)C(OC(=O)c2ccccc2)C1OC(=O)c1ccccc1)c1ccccc1` (stereo not drawn) the growth inhibition was -1% (inactive). With `O=C(CBr)Nc1ccc(Cc2ccc(NC(=O)CBr)cc2)cc1` the growth inhibition was -4% (inactive). In the case of `CCOC(=O)Sc1nc2ccccc2[nH]1`, the growth inhibition is reported as 6% (inactive). With `C=C1OC(=O)C(=O)N1CC(=O)O` the growth inhibition was -170% (inactive). With `Nc1ncnc2c1ncn2C1OCC(O)C1O` (stereo not drawn) the growth inhibition was 66% (inactive). For `CCOC(=O)C(Cc1cc(I)c(Oc2ccc(OC)cc2)c(I)c1)NC(C)=O` (stereo not drawn), the growth inhibition was 92% (active). In the case of `BrCc1ccc([Si](c2ccccc2)(c2ccccc2)c2ccc(CBr)cc2)cc1`, the growth inhibition is reported as -16% (inactive). For `O=C1OC(C2OC(=O)C(=O)C2C(=O)c2ccc(Cl)cc2)C(C(=O)c2ccc(Cl)cc2)C1=O` (stereo not drawn), the growth inhibition was 63% (inactive). In the case of `Cc1ccc2c(c1)NC(=O)C(N=[N+]=[N-])(c1ccccc1)C2=O` (stereo not drawn), the growth inhibition is reported as 97% (active). With `NC(=O)C1CCCN1C(=O)C1CCCN(Cc2cc(CN3CCCC(C(=O)N4CCCC4C(N)=O)C3)cc(CN3CCCC(C(=O)N4CCCC4C(N)=O)C3)c2)C1` (stereo not drawn) the growth inhibition was 9% (inactive). In the case of `CCCCN(CCCC)CC(O)Cc1cc2ccccc2c2ccccc12` (stereo not drawn), the growth inhibition is reported as 65% (inactive). For `CN(/N=C\c1cccc([N+](=O)[O-])c1)C(c1cccc([N+](=O)[O-])c1)N(C)/N=C/c1cccc([N+](=O)[O-])c1` (stereo not drawn), the growth inhibition was 34% (inactive). For `O=C(CCl)NC(=O)N(/N=C/c1ccco1)c1ccccc1`, the growth inhibition was 52% (inactive). For `CC1CCN(CCCOC(=O)c2ccccc2)CC1`, the growth inhibition was 40% (inactive). With `COC(=O)C1=C(C(=O)OC)C2C(C)=CC(C)=CN2C(C(=O)OC)=C1C(=O)OC` (stereo not drawn) the growth inhibition was -7% (inactive). With `CO/N=C/c1ccc([N+](=O)[O-])s1` the growth inhibition was 95% (active). For `N/C(=N\N=C/c1ccc(O)c(O)c1O)NO`, the growth inhibition was 26% (inactive). In the case of `CC1=C[P+](c2ccccc2)(c2ccccc2)C=C(c2ccccc2)O1`, the growth inhibition is reported as 94% (active). For `CC(C)SC(=S)Nc1ccc(Cl)c([N+](=O)[O-])c1`, the growth inhibition was 99% (active). For `Nc1ccc2oc(=O)c3ccccc3c2c1`, the growth inhibition was 94% (active). With `CCCCCSc1nc2ncnc(N)c2[nH]1` the growth inhibition was 4% (inactive). In the case of `CC(C)Cn1cnc2c(SCc3cccc(F)c3)nc(N)nc21`, the growth inhibition is reported as 27% (inactive).
